The values below come from PubChem BioAssay AID1645878 (National Center for Advancing Translational Sciences (NCATS), 2021).

This is one part of the list. Results filed as inconclusive are left out. Activity calls are given as the source filed them. Calls follow the shape of the dose curve; as a rule, active = well fitted inhibition curve with a large enough effect; inconclusive = small, poorly fitted or top-dose-only effect; inactive = no such curve, though single readings can be large or run the other way.

Sequence of Nicotinamide N-methyltransferase (Homo sapiens) (P40261 whole entry, looked up): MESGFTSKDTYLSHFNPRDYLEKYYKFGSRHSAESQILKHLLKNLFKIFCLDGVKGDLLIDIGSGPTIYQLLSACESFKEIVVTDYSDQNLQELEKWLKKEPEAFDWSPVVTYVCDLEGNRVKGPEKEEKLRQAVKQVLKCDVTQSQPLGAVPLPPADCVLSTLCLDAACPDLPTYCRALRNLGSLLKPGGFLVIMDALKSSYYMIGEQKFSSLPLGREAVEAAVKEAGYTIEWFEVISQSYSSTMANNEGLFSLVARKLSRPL

This assay has as its target Nicotinamide N-methyltransferase (Homo sapiens) (UniProt P40261). Put plainly: Counterscreen qHTS for Inhibitors of N-terminal methyltransferase 1 (NTMT1): NNMT MTaseGlo assay. The note with it: NNMT MTase-Glo luminescence, SAH detection; series mostly up to 57.1 µM. The source says:
Assay Submitter (PI): Rong Huang Ph.D. Purdue University, West Lafayette, IN 47907 The N-terminal methytransferase 1 is the first methyltransferase that methylates protein alpha-N-amines and plays an important role in regulating cell mitosis, chromatin interactions and DNA repair. It is observed to be over-expressed in various cancer patient tissues like malignant melanoma and colorectal cancer tissues. Knockdown of NTMT1 in cancer cells causes cell mitotic defects and enhances sensitivity to DNA damaging chemotherapeutics. […] These critical cellular processes in which NTMT1 is implicated, coupled with emerging links to cellular dysfunction, strengthen the inference that NTMT1 is a compelling novel anticancer target. […] To address this unmet need, a panel of assay is created and established to enable quantitative high-throughput screening (qHTS) for novel, potent, and selective small molecule NTMT1 inhibitors. […] MTaseGlo Assay is a luminescence screen that measure the activity of methyltransferases based on the reaction product S-adenosyl homocysteine (SAH). […]
Materials: NNMT enzyme, SAM, NA, and control is provided by the Huang laboratory. […] 11; Detection; Luminescence; Plates were read using luminescence optics on a ViewLux detector (PerkinElmer). […]
As to `CC(C)(O)c1ccc2c(c1)C(=O)CC1[C@](C)(CO)CCC[C@]21C` (some centres not stated), the compound was classed as inactive.

Turning to `COc1cc2ncnc(Nc3cccc(Cl)c3F)c2cc1OC(=O)N1CCN(C)C[C@H]1C`, the compound was classed as inactive.
